D2 antagonist: antagonizes the human D2 dopamine receptor; P14416; HEK293 TREx D2 cells, calcium flux, dopamine EC80; inhibition, % at 10 µM; 340,000 compounds, 2% hits; AID 485344; in the data active = inhibition above about 30%; inactive = below that, where a call was filed
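Tetracycline-induced HEK293 TREx cells expressing D2 receptor forced-coupled to calcium signalling, loaded with no-wash calcium dye. Compounds added and calcium flux read 180 s, then dopamine added at EC80 and read a further 180 s.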
D2 PAM-1: potentiates the human D2 dopamine receptor allosterically. potentiation, % (concentration not given with the values). 360,000 compounds, 0.23% hits. DiscoveRx D2 beta-arrestin cells, luminescence, 90 min; 100% = 57 uM dopamine signal. AID 624464. P14416; in the data active = potentiation above about 50%; inconclusive = mostly about 30% to 49%
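PathHunter beta-arrestin assay in DiscoveRx D2 cells. Compounds were added with an EC20 of dopamine (50 nM final) for 90 min at 37 deg C. Luminescence was read 1 h after detection reagent, with 57 uM dopamine as the EC100 control.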
D2 ag-1: agonists of human D2 dopamine receptor (beta-arrestin); AID 624465; 360,000 compounds, 0.084% hits; DiscoveRx PathHunter D2 beta-arrestin, luminescence, 90 min; 100% = 57 uM dopamine signal; activation, % (no concentration beside the values); P14416; in the data active = activation above about 40%; inconclusive = between about 15% and that limit
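DiscoveRx PathHunter D2 beta-arrestin cells (2,100/well) attached overnight, then compound-stimulated 90 min at 37 C in HBSS/10 mM HEPES/0.1% Tween-20 buffer; beta-galactosidase complementation read by luminescence after 1 h at ambient temperature. Dopamine 57 uM final (EC100) as control.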
D2 ag-2: D2 dopamine receptor (human) agonism; P14416; HEK293 T-REx D2 cells, calcium flux agonist mode; activation, % at 2 µM; 340,000 compounds, 0.53% hits;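 active = activation over 3 SD above normal in the single-dose calcium agonist read, cut at about 30% in these data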
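HEK293 Trex D2 cells, tetracycline-induced, o/n 30 C 5% CO2; no-wash Ca dye, RT 30–90 min; 10-cycle baseline, 23 nl cpd added, kinetic Ca read 180 s; agonist hits = positive Ca response.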
D2 PAM-2: D2 dopamine receptor (human) potentiation; potentiation, % at 10 µM; 340,000 compounds, 0.34% hits; P14416; HEK293 T-REx D2, calcium flux, EC20 dopamine potentiation;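 active = potentiation over 3 SD above the plate norm, cut at about 30% in these data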
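Cells plated with tetracycline inducer and held overnight at 30 C; calcium dye loaded 30–90 min at room temperature; baseline taken, compound added and read 180 s; EC20 dopamine then added and read 180 s.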
D3 ag: activates human D3 dopamine receptor beta-arrestin recruitment. shares compounds with D2 ag-2. DiscoveRx D3 beta-arrestin cells, luminescence, 90 min. Potency, µM (highest dose often 76.9 µM), hits mostly activators. 2,300 compounds, 4% hits. AID 720506; note: nearly all actives have a fitted effect of over 70% in size
Target sequence (P35462 whole entry, looked up): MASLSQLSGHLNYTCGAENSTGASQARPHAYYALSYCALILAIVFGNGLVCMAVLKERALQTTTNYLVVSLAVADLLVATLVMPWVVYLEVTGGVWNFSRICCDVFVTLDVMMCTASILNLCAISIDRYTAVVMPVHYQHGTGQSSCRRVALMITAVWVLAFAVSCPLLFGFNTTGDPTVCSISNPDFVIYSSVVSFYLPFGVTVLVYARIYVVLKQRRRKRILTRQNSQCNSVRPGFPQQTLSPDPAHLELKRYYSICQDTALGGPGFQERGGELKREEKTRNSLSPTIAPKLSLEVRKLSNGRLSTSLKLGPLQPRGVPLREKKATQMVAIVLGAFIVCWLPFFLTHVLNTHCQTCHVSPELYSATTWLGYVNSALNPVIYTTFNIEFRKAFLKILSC
D2 ag-3: activates human D2 dopamine receptor in D3 counterscreen; Potency, µM (doses to about 76.9 µM), hits mostly activators; AID 720507; DiscoveRx PathHunter D2 beta-arrestin, luminescence, 90 min; response scale: percent relative to full dopamine signal; shares compounds with D2 ag-2; 2,300 compounds, 5.9% hits; note: nearly all actives have a fitted effect of over 70% in size
Each line names hits and unclear results; the compound was inactive in the other large screens (follow-up assays come after a bar, where shown). Sampled rows, rich in hits. Any-hit rate of the full collection: about 2.4%. Unless noted, calls come from the whole dose curve; as a rule, active = well fitted activation curve with a large enough effect; inconclusive = small, poorly fitted or top-dose-only effect; inactive = flat fitted curve, though single readings scatter.

CCCn1c(Nc2ccccc2)nc2ccccc21	none
Cc1ccc(NC(=O)C[n+]2cc(-c3ccccc3)n3c2CCC3)c(C)c1	D2 antagonist 65.4, D2 ag-2 81.2 | D3 ag inactive | D2 ag-3 inactive
O=c1[nH]c(C2CCCN(S(=O)(=O)c3ccc(F)cc3)C2)nc2c1nnn2Cc1ccc(F)cc1 (configuration not stated)	D2 antagonist 67.8 | D3 ag inactive | D2 ag-3 inactive
COc1ccccc1/C=N/NC(=O)c1ccc(CN2C(=O)c3cccc4cccc2c34)cc1	none | D3 ag inactive | D2 ag-3 inactive
CCCN(CCC)CCNC(=O)CN1C(=O)COc2ccc(S(=O)(=O)N3CCOCC3)cc21	D2 ag-2 37 | D3 ag inactive | D2 ag-3 inactive
Cc1ccccc1C(=O)NCC(=O)NNC(=O)CCN1CCN(c2ccccc2)CC1	D2 antagonist 72, D2 ag-2 82 | D3 ag inconclusive | D2 ag-3 inconclusive
Cc1cc(NC(=O)CSCC(=O)Nc2cc(C(F)(F)F)ccc2N2CCOCC2)no1	none | D3 ag inactive | D2 ag-3 inactive
CCCCNC(=O)N1CCc2ccccc2C1	none
O=C(c1cc(-c2ccco2)on1)N1CCN(c2ccccc2)CC1	D2 ag-2 45 | D3 ag inactive | D2 ag-3 inactive
CC1CN(CCn2cnc3c(N)ncnc32)CC(C)O1 (configuration not stated)	D2 antagonist 46 | D3 ag inactive | D2 ag-3 inactive
O=S(=O)(c1ccc2nc(COc3ccc(Cl)cc3Cl)[nH]c2c1)N1CCOCC1	D2 antagonist 38.3 | D3 ag inactive | D2 ag-3 inactive
CC(OC(=O)Cc1c(F)cccc1Cl)C(=O)NC1CCCCC1C (configuration not stated)	none | D3 ag inactive | D2 ag-3 inactive
Cc1ccccc1CNC(=O)CCS(=O)(=O)c1cc2c3c(c1)CCN3C(=O)CC2	none (no result: D2 antagonist, D2 PAM-1, D2 ag-1)
CC(C)OCC(O)CS(=O)(=O)Cc1ccccc1 (configuration not stated)	D2 ag-2 58 | D3 ag inactive | D2 ag-3 inactive
Cn1cncc1C#Cc1ccc2cc(CCO)oc(=O)c2c1	none | D3 ag inactive | D2 ag-3 inactive
CCc1ccc(NC(=O)CN2C(=O)C3CCCN3c3ccc(S(=O)(=O)N(CC)CC)cc32)cc1 (configuration not stated)	none (no result: D2 antagonist, D2 PAM-1, D2 ag-1, D2 ag-2)
CCC(C)C(=O)N1CCc2cc(-c3csc(N)n3)ccc21 (configuration not stated)	none | D3 ag inactive | D2 ag-3 inactive
Nc1nonc1-n1nnc(C(=O)N/N=C/c2ccc3c(c2)OCO3)c1-c1ccccc1	D2 antagonist 39 | D3 ag inconclusive | D2 ag-3 inactive
CC(C)CNC(=O)C(=O)NCC1OCCN1S(=O)(=O)c1cccs1 (configuration not stated)	none (no result: D2 antagonist, D2 ag-2, D2 PAM-2)
O=C(CN1CCN(c2ccccc2)CC1)Nc1ccc(OCc2ccccc2)cc1	D2 antagonist 55.5, D2 ag-2 43.7 | D3 ag inconclusive | D2 ag-3 inactive
Nc1ccc(-c2nc3cc([N+](=O)[O-])ccc3o2)cc1	none | D3 ag inactive | D2 ag-3 inactive
CCOC(=O)C1CCCN(S(=O)(=O)c2ccc3c(c2)CCN3C(=O)CC)C1 (configuration not stated)	none (no result: D2 antagonist, D2 PAM-1, D2 ag-1)
COc1ccc(NC(=O)CSC2=C(C#N)C(c3ccco3)C3=C(CCCC3=O)N2)c(OC)c1 (configuration not stated)	none
COc1ccc([C@H]2CC(=O)C=C(c3cccc4c3Oc3ccccc3S4)C2)cc1OC	none | D3 ag inactive | D2 ag-3 inactive
Cn1cc(C(F)(F)F)nc1-c1ccc(OCC(O)CNCCOc2ccc(O)c(C(N)=O)c2)cc1 (configuration not stated)	D2 antagonist 71.8, D2 ag-1 inconclusive, D2 ag-2 89.7 | D3 ag inconclusive | D2 ag-3 inconclusive
COc1ccc(S(=O)(=O)/C(C#N)=C/Nc2cccc(F)c2)cc1	none
O=C(Cc1nc2ccccc2[nH]1)c1ccc([N+](=O)[O-])cc1	none
CC(Nc1n[nH]c(=O)[nH]c1=O)C(=O)N/N=C/c1ccccc1 (configuration not stated)	none | D3 ag inactive | D2 ag-3 inactive
Cc1cccc(-n2ncc3c(NNC(=O)c4ccccc4Cl)ncnc32)c1	none (no result: D2 antagonist, D2 PAM-1, D2 ag-1)
Cc1nc2ccccc2nc(=O)c1NNc1ccccc1	D2 ag-2 75.2 | D3 ag inactive | D2 ag-3 inactive
Cc1c(-c2csc(N)n2)cnn1C	D2 ag-1 inconclusive | D3 ag 11.2µM | D2 ag-3 inactive
CC(C(=O)N(C)Cc1ccccc1)N1CCN(C/C=C/c2ccccc2)CC1 (configuration not stated)	D2 antagonist 68.7, D2 ag-1 inconclusive, D2 ag-2 68.6 | D3 ag inconclusive | D2 ag-3 inconclusive
O=C(c1ccco1)N1CCN(Cc2csc(-c3ccccc3Cl)n2)CC1	D2 ag-2 41 | D3 ag inactive | D2 ag-3 inactive
CCOc1ccc(-c2nc(Cn3c(=O)cc(-c4ccccc4)c4c(C)nn(C)c43)c(C)o2)cc1	none (no result: D2 antagonist, D2 PAM-1, D2 ag-1, D2 ag-2)
COC(=O)c1ccc(OCC(O)CN2CCN(C(=O)c3ccco3)CC2)c(OC)c1 (configuration not stated)	D2 ag-2 64 | D3 ag inactive | D2 ag-3 inconclusive
C/C(CC(=O)Nc1ccc2c(c1)OCCO2)=N\NC(=O)COc1ccccc1C	none
COc1ccc(-c2noc(CN3CCN(C(=O)c4cccs4)CC3)n2)c(OC)c1OC	none | D3 ag inactive | D2 ag-3 inactive
COc1ccccc1/C=N/NC(=O)c1ccc(NC(=O)c2ccccc2Br)cc1	D2 ag-2 63 | D3 ag inactive | D2 ag-3 inactive
O=C(NCc1ccc2c(c1)OCO2)C1CCCN1C(=O)Nc1ccccc1 (configuration not stated)	D2 antagonist 66 | D3 ag inactive | D2 ag-3 inactive
O=C(NCCCN1CCN(c2ccccc2F)CC1)C1CCCN(S(=O)(=O)c2cnc[nH]2)C1 (configuration not stated)	D2 antagonist 65, D2 ag-2 68 | D3 ag inconclusive | D2 ag-3 inactive
Nc1cccc(O)c1	none | D3 ag inactive | D2 ag-3 inactive
CCOC(=O)N1CCN(CCCc2ccccc2)CC1	D2 antagonist 34.2 | D3 ag inactive | D2 ag-3 inactive
C[C@H](NC(=O)OC(C)(C)C)c1nnc(SCc2ccc(Cl)cc2Cl)o1	none (no result: D2 antagonist, D2 PAM-1, D2 ag-1)
Cc1nc2ccccc2n1/N=C/c1ccc([N+](=O)[O-])s1	none
O=C(COC(=O)C1CCN(S(=O)(=O)c2ccccc2)CC1)NCCc1ccccc1	none | D3 ag inactive | D2 ag-3 inactive
COc1ccc(C2CC(c3ccc(Cl)cc3)Nc3nc(NC(=O)c4ccco4)nn32)cc1 (configuration not stated)	none

Bioassay records: PubChem BioAssay, National Center for Advancing Translational Sciences (NCATS)
